Reference: PubChem BioAssay (Tox21)
Inconclusive results are not listed. Calls of active or inactive are those of the source. Unless noted, calls follow the shape of the full dose curve.

Tests used:
[1] = Nuclear factor erythroid 2-related factor 2/antioxidant responsive element (Nrf2/ARE) small molecule agonists: qHTS cell viability counter screen in human keratinocytes (AID 1919968; active = well fitted curve in the direction sought with a large enough effect in the repeat runs; an effect the other way counts as inactive or inconclusive; also: nearly all actives have a fitted effect of over 55% in size)
In short: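 Cells of the KeratinoSens line were plated at 1,500 per well and left for 5 h before compound transfer from DMSO stocks. After a 23 h incubation (37 C, 5% CO2), CellTiter-Fluor was added. Signal was taken as fluorescence intensity 1 h later.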

[2] = Nuclear factor erythroid 2-related factor 2/antioxidant responsive element (Nrf2/ARE) small molecule agonists: luciferase reporter gene qHTS assay in human keratinocytes (AID 1919969); also: nearly all actives have a fitted effect of over 35% in size
[3] = target: Gonadotropin-releasing hormone receptor (Homo sapiens) (UniProt P30968); experiment: Human gonadotropin-releasing hormone receptor (GnRHR) small molecule agonists, calcium flux assay in GnRHR-HEK293 cells (AID 1920063); also: nearly all actives have a fitted effect of over 35% in size
In short: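 Compounds dissolved in DMSO are pin-transferred onto dye-loaded GnRHR-HEK293 cells, which were seeded 18 h before at 37 C/5% CO2. Calcium signal is read as fluorescence intensity at 1 s intervals for 3 min.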

[4] = target: KiSS-1 receptor (Homo sapiens) (UniProt Q969F8); experiment: Human kisspeptin (KISS1R) small molecule agonists, calcium flux assay in KISS1R-HEK293 cells (AID 1920064; active = well fitted curve in the direction sought with a large enough effect in the repeat runs; an effect the other way counts as inactive or inconclusive)
In short: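 Cell line: HEK293, stable human KISS1R. Dye loading 1 h at 37 C after 18 h culture. Read: kinetic fluorescence, 480/540 nm, 3 min at 1 s intervals.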

[5] = p53 small molecule agonists, cell-based qHTS assay with human liver microsomes (AID 1963577)
In short: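 Compounds act here after metabolic activation: human liver microsomes and NADPH, both at 0.5 mg/mL final, were co-added to p53RE-bla cells. Incubation ran 16 h at 37 C, followed by LiveBLAzer detection.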

[6] = p53 small molecule agonists, cell-based qHTS assay with rat liver microsomes (AID 1963578)
In short: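 Read-out is beta-lactamase reporter fluorescence (LiveBLAzer, 2 h, room temperature, dark) in p53RE-bla cells treated 16 h at 37 C with compound, rat liver microsomes and NADPH, both 0.5 mg/mL final.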

[7] = p53 small molecule agonists, cell-based qHTS assay with human liver microsomes: qHTS cell viability counter screen (AID 1963579); also: nearly all actives have a fitted effect of over 45% in size
In short: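 Cells carrying the p53 response-element beta-lactamase reporter are treated for 16 h at 37 C with test compounds in the presence of human liver microsomes and NADPH (both 0.5 mg/mL final); ATP-based CellTiter-Glo luminescence then reports viability.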

[8] = p53 small molecule agonists, cell-based qHTS assay with rat liver microsomes: qHTS cell viability counter screen (AID 1963580); also: nearly all actives have a fitted effect of over 45% in size
In short: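 Cytotoxicity counter screen: intracellular ATP measured by CellTiter-Glo luminescence in the same wells as the beta-lactamase reporter read, on HCT-116 p53RE-bla cells exposed 16 h at 37 C to compounds with rat liver microsomes and NADPH, each 0.5 mg/mL final.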

[9] = p53 small molecule agonists, cell-based qHTS assay: qHTS cell viability counter screen (AID 1963581); also: nearly all actives have a fitted effect of over 45% in size
In short: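 ATP content measured by luminescence in HCT-116 p53RE-bla cells treated 16 h at 37 C, same wells as the reporter screen.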

[10] = target: 5-hydroxytryptamine receptor 2A (Homo sapiens) (UniProt P28223); experiment: 5-hydroxytryptamine receptor 2A (HTR2A) small molecule antagonists, cell-based qHTS assay (AID 1963586); also: nearly all actives have a fitted effect of over 45% in size
In short: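 CHO cells stably expressing human HTR2A were plated for 18 h at 37 C, then loaded with calcium dye for 1 h. Compounds were preincubated 5 min at room temperature before DOI (4 nM solution) was added. Kinetic fluorescence was read for 3 min.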

[11] = target: 5-hydroxytryptamine receptor 2A (Homo sapiens) (UniProt P28223); experiment: 5-hydroxytryptamine receptor 2A (HTR2A) small molecule agonists, cell-based qHTS assay (AID 1963587); also: nearly all actives have a fitted effect of over 30% in size
In short: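 CHO cells stably expressing human HTR2A, plated 18 h, loaded with calcium dye 1 h at 37 C. Agonist mode: compounds added and intracellular calcium fluorescence recorded kinetically for 2 min at 1 sec intervals.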

[12] = target: Muscarinic acetylcholine receptor M1 (Homo sapiens) (UniProt P11229); experiment: Cholinergic receptor muscarinic 1 (CHRM1) small molecule antagonists, cell-based qHTS assay (AID 1963588); also: nearly all actives have a fitted effect of over 40% in size
In short: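 Compounds were tested at 15 concentrations in three independent runs. Dye-loaded CHRM1-CHO cells were exposed 5 min at room temperature before stimulation by acetylcholine added at 50nM. Intracellular calcium was read kinetically on FDSS for 3 min.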

[13] = target: Muscarinic acetylcholine receptor M1 (Homo sapiens) (UniProt P11229); experiment: Cholinergic receptor muscarinic 1 (CHRM1) small molecule agonists, cell-based qHTS assay (AID 1963589); also: nearly all actives have a fitted effect of over 35% in size
In short: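 Homogeneous fluorescence calcium flux, agonist mode. Human M1-expressing CHO cells; compound dosed at 15 concentrations, three independent runs; signal sampled every 1 sec.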

[14] = cAMP Responsive Elements (CRE) small molecule agonists, cell-based qHTS assay (AID 1963590)
In short: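 HEK 293T cells stably bearing CRE-bla were plated at 2,000 cells per well and rested 18 h. Compounds, positive controls or DMSO were added for 3 h at 37 C. LiveBLAzer B/G substrate was then loaded for 2 h at room temperature.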

[15] = cAMP Responsive Elements (CRE) small molecule antagonists, cell-based qHTS assay (AID 1963591; active = well fitted inhibition curve with a large enough effect in the signal ratio in the repeat runs, not every such curve was filed as active; the % refers to the signal ratio)
In short: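 First, CRE-bla HEK293T cells settled 18 h at 37 C. Next, compound and 0.25 uM final NKH477 were applied for 3 h. Last, LiveBLAzer B/G substrate was loaded for 2 h at room temperature.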

[16] = target: Beta-2 adrenergic receptor (Homo sapiens) (UniProt P07550); experiment: Adrenergic beta2 receptor (ADRB2) small molecule antagonists, cell-based qHTS assay (AID 1963592); also: series mostly up to about 92 µM; nearly all actives have a fitted effect of over 50% in size
In short: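 Assay format: CHO-ADRB2 cells, 18-20hr seeding at 37C/5% CO2, then compound plus 1nM isoproterenol agonist mix for 0.5hr RT. Homogeneous time-resolved fluorescence cAMP detection after 1hr, expressed as 665/615 nm ratio.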

[17] = target: Beta-2 adrenergic receptor (Homo sapiens) (UniProt P07550); experiment: Adrenergic beta2 receptor (ADRB2) small molecule agonists, cell-based qHTS assay (AID 1963593);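 also: CHO cells stably overexpressing human ADRB2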
In short: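 CHO cells stably over-expressing ADRB2 were plated overnight at 37C, then dosed with compounds plus a stimulation mix containing 100uM IBMX and 25uM Ro-20-1724 for 0.5hr at room temperature. cAMP was measured by HTRF competition, 1hr.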

[18] = target: D(2) dopamine receptor (Homo sapiens) (UniProt P14416); experiment: Dopamine D2 receptor (DRD2) small molecule agonists, cell-based qHTS assay (AID 1963594); also: nearly all actives have a fitted effect of over 35% in size
In short: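 HEK293 cells stably expressing human DRD2, pre-treated with PDE inhibitor Ro20-1724 (0.1 mM final) and compound 10 min at room temperature, then stimulated with NKH477 (200nM […]) for 30 min. cAMP read by HTRF (665/620 nm).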

[19] = target: D(2) dopamine receptor (Homo sapiens) (UniProt P14416); experiment: Dopamine D2 receptor (DRD2) small molecule antagonists, cell-based qHTS assay (AID 1963595; active = well fitted inhibition curve with a large enough effect in the signal ratio in the repeat runs, with a control signal flat; the % refers to the signal ratio)
In short: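 Antagonist mode in DRD2-HEK293 cells: after compound addition with 0.1 mM Ro20-1724, cells received quinpirole (12 nM) and NKH477 (200 nM) for 30 min at room temperature; HTRF cAMP read after 1 h detection.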

Measured: Potency

Chain of Beta-2 adrenergic receptor (Homo sapiens) (P07550 whole entry, looked up): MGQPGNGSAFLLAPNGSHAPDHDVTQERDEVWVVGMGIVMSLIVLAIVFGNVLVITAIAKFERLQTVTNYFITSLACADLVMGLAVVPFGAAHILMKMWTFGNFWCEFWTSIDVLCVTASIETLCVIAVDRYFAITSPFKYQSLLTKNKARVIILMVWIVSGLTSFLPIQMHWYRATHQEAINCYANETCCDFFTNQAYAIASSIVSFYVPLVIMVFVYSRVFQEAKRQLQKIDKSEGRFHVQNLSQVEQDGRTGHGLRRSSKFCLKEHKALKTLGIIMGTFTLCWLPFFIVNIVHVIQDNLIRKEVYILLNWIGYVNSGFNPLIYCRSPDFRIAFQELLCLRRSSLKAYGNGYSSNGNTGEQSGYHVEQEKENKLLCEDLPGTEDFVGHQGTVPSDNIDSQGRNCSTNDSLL
Chain of D(2) dopamine receptor (Homo sapiens) (P14416 whole entry, looked up): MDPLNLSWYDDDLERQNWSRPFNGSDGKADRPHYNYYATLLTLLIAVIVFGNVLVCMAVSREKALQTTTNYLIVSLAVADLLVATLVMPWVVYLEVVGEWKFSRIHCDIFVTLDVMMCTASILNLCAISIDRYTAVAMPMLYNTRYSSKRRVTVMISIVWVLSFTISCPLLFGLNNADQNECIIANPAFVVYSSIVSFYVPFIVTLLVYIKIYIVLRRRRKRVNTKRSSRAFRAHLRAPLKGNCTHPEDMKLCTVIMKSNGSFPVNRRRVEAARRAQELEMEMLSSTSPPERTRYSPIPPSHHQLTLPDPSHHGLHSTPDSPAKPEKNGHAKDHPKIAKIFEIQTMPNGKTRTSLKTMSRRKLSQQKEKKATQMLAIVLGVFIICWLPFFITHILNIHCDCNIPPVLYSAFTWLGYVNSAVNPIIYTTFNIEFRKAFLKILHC
Chain of KiSS-1 receptor (Homo sapiens) (Q969F8 whole entry, looked up): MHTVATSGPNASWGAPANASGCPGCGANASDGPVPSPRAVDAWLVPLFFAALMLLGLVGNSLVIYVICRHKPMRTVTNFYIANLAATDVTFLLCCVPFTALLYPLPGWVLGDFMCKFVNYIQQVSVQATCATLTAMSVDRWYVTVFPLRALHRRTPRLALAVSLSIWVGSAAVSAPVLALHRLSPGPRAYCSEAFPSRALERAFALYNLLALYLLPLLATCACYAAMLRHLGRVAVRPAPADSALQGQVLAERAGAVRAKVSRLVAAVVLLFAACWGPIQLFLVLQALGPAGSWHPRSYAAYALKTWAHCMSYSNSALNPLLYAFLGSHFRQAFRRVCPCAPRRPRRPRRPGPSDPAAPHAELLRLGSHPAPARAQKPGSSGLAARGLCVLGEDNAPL
Chain of Muscarinic acetylcholine receptor M1 (Homo sapiens) (P11229 whole entry, looked up): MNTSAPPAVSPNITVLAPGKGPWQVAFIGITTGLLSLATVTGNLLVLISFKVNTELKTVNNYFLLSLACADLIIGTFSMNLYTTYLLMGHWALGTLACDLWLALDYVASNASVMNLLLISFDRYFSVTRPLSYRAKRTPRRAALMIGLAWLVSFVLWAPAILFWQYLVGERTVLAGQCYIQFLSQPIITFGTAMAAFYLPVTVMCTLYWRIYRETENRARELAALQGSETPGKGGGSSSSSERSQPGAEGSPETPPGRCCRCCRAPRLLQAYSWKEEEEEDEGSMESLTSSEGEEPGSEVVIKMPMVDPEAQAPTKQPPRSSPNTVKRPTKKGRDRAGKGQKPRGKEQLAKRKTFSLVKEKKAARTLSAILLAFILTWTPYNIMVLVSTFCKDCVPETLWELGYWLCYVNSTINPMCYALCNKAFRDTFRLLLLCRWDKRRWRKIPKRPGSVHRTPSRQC
Chain of 5-hydroxytryptamine receptor 2A (Homo sapiens) (P28223 whole entry, looked up): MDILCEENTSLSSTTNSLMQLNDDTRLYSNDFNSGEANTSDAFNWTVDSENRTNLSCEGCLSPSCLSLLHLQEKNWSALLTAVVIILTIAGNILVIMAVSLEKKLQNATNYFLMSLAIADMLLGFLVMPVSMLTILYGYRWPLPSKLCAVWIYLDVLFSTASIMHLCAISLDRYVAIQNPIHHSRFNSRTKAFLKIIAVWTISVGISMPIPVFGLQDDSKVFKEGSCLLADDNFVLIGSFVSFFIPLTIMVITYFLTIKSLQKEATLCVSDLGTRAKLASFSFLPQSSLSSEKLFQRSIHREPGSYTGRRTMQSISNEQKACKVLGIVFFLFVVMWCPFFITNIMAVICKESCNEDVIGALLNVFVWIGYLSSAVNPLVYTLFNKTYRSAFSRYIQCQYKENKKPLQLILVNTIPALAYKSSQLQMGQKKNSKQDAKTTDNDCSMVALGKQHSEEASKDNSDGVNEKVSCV
Chain of Gonadotropin-releasing hormone receptor (Homo sapiens) (P30968 whole entry, looked up): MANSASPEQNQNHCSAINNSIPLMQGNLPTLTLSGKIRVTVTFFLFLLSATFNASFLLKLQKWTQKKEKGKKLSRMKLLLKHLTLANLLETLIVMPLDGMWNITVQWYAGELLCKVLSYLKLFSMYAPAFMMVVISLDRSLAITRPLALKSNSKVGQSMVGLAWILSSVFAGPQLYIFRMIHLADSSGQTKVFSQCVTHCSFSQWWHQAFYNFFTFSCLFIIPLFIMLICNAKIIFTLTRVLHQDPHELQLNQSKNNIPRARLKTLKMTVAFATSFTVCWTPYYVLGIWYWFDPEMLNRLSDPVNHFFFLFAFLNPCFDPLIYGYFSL

O=C(O)c1ccc(C(=O)O)cc1
inactive: [1] | [2] | [3] | [4] | [5] | [6] | [7] | [8] | [9] | [10] | [11] | [12] | [13] | [14] | [15] | [16] | [17] | [18] | [19]

CCCCC(CC)CO (stereo not drawn)
inactive: [1] | [2] | [3] | [4] | [5] | [6] | [7] | [8] | [9] | [10] | [11] | [12] | [13] | [14] | [15] | [16] | [18] | [19]

Cc1cc(C)nc(NS(=O)(=O)c2ccc(N)cc2)n1
inactive: [1] | [2] | [3] | [4] | [5] | [6] | [7] | [8] | [9] | [14] | [15] | [16] | [17] | [18] | [19]

CC(C)(CO)CO
inactive: [1] | [2] | [3] | [4] | [5] | [6] | [7] | [8] | [9] | [11] | [12] | [13] | [14] | [15] | [16] | [18] | [19]

CN/C(=C\[N+](=O)[O-])NCCSCc1csc(CN(C)C)n1
inactive: [1] | [2] | [3] | [4] | [5] | [6] | [7] | [8] | [9] | [14] | [15] | [16] | [17] | [18] | [19]

O=[N+]([O-])C(CO)(CO)CO
inactive: [1] | [2] | [3] | [4] | [5] | [6] | [7] | [8] | [10] | [11] | [12] | [13] | [14] | [16] | [17] | [18]

CC(=O)Nc1ccc2c(c1)Cc1cc(NC(C)=O)ccc1-2
inactive: [1] | [2] | [3] | [4] | [5] | [6] | [7] | [8] | [9] | [10] | [11] | [12] | [13] | [15] | [16] | [17] | [18] | [19]
